# The supplement of paper PMC10849652
# About 7,900 targets were measured; listed, in parts, are those with a hit and a random draw of the rest. About 0.6% of all pairs of compound and target were hits. Values without a mark were called inactive.
# Assays:
# Experiment in all cases: log2 fold change, soluble protein after heating vs DMSO (PISA); higher = thermal stabilisation; K562 cells, 10 uM, 30 min; active = over 0.2 and 3.5 SD of the protein, either way, in both replicates (recomputed)
# [1] = compound: CC1=C(C=C(C=C1)NC(=O)C2=CC(=CC=C2)C(C)(C)C#N)NC3=CC4=C(C=C3)N=CN(C4=O)C
# How it was run: (§1)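 K562 cells at 2×10^6 cells/mL were given 10 μM compound for 30 min. Aliquots then went through 3 min of heating across 48°C-58°C, were pooled, and were extracted in PBS with 0.5% NP-40 at 4°C, and the supernatant after 21,000xg for 90 min was quantified by TMTpro 16plex LC-MS/MS with channel sums equalised. Thermal stability relative to control samples, from duplicates, is given as log2 fold change.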
# [2] = compound: CC1=C(C=C(C=C1)NC(=O)C2=CC(=CC=C2)N(C)C)NC(=O)C3=CC=C(C=C3)O
# How it was run: as §1
# [3] = compound: CC1=CC=C(C=C1)SC2=C3C=C(SC3=CN=C2)C(=O)N
# How it was run: as §1
# [4] = compound: CC1=NC(=CC=C1)C2=C(N=C(N2)C(C)(C)C)C3=CC4=NC=CN=C4C=C3
# How it was run: as §1
# Nexturastat A = compound: CCCCN(Cc1ccc(C(=O)NO)cc1)C(=O)Nc1ccccc1 [Nexturastat A]
# How it was run: as §1
# vemurafenib = compound: CCCS(=O)(=O)Nc1ccc(F)c(C(=O)c2c[nH]c3ncc(-c4ccc(Cl)cc4)cc23)c1F [vemurafenib]
# How it was run: as §1
# [5] = compound: CCCS(=O)(=O)Nc1ccc(F)c(C(=O)c2c[nH]c3ncc(Cl)cc23)c1F
# How it was run: as §1
# [6] = compound: CCCc1cc(C)[nH]c(=O)c1CNC(=O)c1cc(-c2ccnc(N3CCN(C)CC3)c2)cc2c1cnn2C(C)C
# How it was run: as §1
# givinostat = compound: CCN(CC)Cc1ccc2cc(COC(=O)Nc3ccc(C(=O)NO)cc3)ccc2c1 [givinostat]
# How it was run: as §1
# barasertib = compound: CCN(CCCOc1ccc2c(Nc3cc(CC(=O)Nc4cccc(F)c4)[nH]n3)ncnc2c1)CCOP(=O)(O)O [barasertib]
# How it was run: as §1
# [7] = compound: CC[C@@H]1C(=O)N(C)c2cnc(Nc3ccc(C(=O)NC4CCN(C)CC4)cc3OC)nc2N1C1CCCC1
# How it was run: as §1
# volasertib = compound: CC[C@@H]1C(=O)N(C)c2cnc(Nc3ccc(C(=O)N[C@H]4CC[C@H](N5CCN(CC6CC6)CC5)CC4)cc3OC)nc2N1C(C)C [volasertib]
# How it was run: as §1
# [8] = compound: CC[C@H](C)N1C=C(C2=C(C=C(C=C21)C3=CN=C(C=C3)N4CCNCC4)C(=O)NCC5=C(C=C(NC5=O)C)C)C
# How it was run: as §1
# epoxomicin = compound: CC[C@H](C)[C@@H](C(=O)N[C@@H]([C@@H](C)O)C(=O)N[C@@H](CC(C)C)C(=O)[C@]1(CO1)C)NC(=O)[C@H]([C@@H](C)CC)N(C)C(=O)C [epoxomicin]
# How it was run: as §1
# [9] = compound: CCn1c(C(=O)N(C2CC2)C2CC2)cc2c3c(ncn3C)c(Nc3cc(C)n(C)n3)nc21
# How it was run: as §1
# [10] = compound: CCn1cc(-c2ccnc3[nH]c(-c4cccc(CN(C)C)c4)cc23)c(-c2ccc(NC(=O)N(C)C)cc2)n1
# How it was run: as §1
# [11] = compound: CN(C)CC(=O)Nc1ccc2[nH]c(=O)c3ccccc3c2c1
# How it was run: as §1
# rosiglitazone = compound: CN(CCOC1=CC=C(C=C1)C[C@H]2C(=O)NC(=O)S2)C3=CC=CC=N3 (racemic) [rosiglitazone]
# How it was run: as §1
# [12] = compound: CN1C2=C(C3=C1C(=O)N(N=C3)CC4=CC(=CC=C4)N)SC(=C2)S(=O)C
# How it was run: as §1
# [13] = compound: CN1CCC(CNc2ccc3ncc(-c4cccc(OC(F)(F)F)c4)n3n2)CC1
# How it was run: as §1
# UniProt Q9BQY4, sequence (Q9BQY4 whole entry, looked up): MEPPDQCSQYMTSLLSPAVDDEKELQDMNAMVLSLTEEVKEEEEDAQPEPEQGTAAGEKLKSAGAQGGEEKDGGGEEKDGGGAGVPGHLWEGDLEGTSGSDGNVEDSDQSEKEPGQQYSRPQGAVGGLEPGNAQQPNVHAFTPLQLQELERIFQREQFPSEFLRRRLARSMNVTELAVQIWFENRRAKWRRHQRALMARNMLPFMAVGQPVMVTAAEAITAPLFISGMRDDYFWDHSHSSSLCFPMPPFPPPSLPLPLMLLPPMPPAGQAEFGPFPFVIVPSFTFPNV
# UniProt Q9NPQ8, sequence (Q9NPQ8 whole entry, looked up): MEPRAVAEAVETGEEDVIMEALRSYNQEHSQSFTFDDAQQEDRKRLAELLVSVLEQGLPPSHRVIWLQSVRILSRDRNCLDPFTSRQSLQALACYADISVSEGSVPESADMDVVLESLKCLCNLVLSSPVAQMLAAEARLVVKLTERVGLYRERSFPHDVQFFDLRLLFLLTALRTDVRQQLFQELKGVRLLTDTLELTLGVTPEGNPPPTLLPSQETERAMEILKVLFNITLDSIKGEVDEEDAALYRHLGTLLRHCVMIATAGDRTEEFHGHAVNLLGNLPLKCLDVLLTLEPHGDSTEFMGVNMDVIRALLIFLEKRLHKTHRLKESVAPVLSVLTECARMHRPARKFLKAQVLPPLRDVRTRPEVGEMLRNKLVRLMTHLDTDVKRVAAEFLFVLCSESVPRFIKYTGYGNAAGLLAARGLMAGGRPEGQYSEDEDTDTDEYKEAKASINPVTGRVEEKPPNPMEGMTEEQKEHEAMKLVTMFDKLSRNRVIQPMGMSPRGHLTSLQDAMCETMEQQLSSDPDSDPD
# UniProt Q8N122, sequence (Q8N122 whole entry, looked up): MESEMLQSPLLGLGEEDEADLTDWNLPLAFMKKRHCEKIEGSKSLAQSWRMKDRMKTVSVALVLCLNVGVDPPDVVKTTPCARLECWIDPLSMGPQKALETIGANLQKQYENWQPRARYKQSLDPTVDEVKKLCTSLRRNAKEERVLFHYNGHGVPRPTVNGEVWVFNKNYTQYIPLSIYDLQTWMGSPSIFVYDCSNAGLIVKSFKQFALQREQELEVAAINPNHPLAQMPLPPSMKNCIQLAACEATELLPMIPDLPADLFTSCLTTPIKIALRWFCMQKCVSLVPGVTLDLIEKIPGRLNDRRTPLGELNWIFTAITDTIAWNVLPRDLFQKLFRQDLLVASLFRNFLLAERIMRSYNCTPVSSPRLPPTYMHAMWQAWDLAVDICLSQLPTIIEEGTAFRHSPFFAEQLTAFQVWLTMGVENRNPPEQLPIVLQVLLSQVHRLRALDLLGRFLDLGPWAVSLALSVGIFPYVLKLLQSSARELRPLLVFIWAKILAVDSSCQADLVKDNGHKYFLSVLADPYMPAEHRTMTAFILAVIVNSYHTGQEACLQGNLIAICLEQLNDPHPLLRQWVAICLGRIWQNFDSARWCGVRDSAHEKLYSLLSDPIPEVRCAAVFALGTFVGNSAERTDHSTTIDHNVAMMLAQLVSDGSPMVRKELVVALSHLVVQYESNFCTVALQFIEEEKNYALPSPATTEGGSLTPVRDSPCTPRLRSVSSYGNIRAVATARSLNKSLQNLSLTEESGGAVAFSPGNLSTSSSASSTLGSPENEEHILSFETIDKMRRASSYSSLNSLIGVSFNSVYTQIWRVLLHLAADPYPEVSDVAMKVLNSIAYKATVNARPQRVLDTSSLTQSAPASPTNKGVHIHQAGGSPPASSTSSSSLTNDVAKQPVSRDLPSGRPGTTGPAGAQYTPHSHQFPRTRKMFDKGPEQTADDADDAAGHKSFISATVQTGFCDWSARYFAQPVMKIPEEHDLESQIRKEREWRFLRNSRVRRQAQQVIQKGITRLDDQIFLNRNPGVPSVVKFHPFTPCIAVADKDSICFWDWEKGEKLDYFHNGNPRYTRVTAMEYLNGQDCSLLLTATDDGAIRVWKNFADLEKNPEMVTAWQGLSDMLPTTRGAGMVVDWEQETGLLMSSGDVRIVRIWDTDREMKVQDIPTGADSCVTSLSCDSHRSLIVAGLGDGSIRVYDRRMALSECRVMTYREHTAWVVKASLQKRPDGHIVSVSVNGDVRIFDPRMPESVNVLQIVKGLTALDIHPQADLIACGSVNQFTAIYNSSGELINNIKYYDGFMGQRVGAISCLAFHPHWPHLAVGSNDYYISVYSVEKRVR
# UniProt Q15436, sequence (Q15436 whole entry, looked up): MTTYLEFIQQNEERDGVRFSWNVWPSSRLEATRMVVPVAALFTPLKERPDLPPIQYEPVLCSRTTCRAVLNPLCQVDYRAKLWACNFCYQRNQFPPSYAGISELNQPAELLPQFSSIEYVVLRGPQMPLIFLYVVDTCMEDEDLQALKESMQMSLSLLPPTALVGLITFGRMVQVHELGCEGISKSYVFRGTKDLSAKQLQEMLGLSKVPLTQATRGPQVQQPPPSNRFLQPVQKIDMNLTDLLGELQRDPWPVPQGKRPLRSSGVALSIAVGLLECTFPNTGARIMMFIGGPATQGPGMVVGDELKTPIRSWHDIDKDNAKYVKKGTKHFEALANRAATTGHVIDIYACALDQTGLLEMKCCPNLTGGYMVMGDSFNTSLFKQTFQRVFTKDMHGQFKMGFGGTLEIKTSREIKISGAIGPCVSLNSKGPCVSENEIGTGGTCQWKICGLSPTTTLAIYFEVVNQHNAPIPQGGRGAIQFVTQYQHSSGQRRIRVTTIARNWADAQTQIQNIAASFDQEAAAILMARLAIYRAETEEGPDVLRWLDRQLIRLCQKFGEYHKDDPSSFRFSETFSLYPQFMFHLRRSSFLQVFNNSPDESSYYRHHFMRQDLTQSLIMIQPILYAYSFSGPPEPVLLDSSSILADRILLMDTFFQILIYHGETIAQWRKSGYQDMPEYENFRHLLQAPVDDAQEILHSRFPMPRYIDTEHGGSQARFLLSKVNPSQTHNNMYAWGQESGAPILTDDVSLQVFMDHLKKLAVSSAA
# UniProt Q01974, sequence (Q01974 whole entry, looked up): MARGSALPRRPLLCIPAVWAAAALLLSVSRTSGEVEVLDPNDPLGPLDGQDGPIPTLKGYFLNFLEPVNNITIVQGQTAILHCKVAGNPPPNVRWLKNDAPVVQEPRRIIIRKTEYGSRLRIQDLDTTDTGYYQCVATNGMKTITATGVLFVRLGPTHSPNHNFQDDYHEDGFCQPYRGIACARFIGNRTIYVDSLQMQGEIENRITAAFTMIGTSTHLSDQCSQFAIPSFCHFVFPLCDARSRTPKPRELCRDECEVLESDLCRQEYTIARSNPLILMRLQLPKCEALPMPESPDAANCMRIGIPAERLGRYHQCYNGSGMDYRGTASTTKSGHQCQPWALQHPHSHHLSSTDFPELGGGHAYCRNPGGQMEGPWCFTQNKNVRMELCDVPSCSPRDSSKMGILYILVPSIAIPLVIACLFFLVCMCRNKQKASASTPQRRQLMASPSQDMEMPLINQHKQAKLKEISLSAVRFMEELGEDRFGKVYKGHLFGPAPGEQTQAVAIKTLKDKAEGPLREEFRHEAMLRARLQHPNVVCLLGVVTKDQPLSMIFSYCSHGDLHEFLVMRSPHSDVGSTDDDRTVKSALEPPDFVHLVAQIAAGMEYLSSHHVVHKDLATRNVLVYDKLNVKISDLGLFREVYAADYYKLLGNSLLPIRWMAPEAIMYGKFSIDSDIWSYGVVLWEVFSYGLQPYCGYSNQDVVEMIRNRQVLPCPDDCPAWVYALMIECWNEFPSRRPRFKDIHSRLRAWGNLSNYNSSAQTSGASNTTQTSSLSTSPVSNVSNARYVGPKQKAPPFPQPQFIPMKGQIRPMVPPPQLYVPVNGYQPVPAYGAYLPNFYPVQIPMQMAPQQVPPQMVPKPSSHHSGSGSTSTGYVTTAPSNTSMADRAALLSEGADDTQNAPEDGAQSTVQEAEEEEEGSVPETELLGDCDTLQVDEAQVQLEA
# UniProt Q99719, sequence (Q99719 whole entry, looked up): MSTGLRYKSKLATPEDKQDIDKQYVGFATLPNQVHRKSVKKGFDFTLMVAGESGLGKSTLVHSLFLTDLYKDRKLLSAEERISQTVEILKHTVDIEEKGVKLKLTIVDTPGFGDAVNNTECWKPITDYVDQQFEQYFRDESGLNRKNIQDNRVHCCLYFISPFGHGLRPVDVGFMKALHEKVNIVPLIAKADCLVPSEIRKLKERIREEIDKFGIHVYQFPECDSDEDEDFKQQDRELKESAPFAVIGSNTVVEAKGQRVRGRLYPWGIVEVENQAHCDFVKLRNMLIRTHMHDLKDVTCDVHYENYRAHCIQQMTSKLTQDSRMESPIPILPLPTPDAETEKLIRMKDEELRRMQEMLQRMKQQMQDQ
# UniProt P41440, sequence (P41440 whole entry, looked up): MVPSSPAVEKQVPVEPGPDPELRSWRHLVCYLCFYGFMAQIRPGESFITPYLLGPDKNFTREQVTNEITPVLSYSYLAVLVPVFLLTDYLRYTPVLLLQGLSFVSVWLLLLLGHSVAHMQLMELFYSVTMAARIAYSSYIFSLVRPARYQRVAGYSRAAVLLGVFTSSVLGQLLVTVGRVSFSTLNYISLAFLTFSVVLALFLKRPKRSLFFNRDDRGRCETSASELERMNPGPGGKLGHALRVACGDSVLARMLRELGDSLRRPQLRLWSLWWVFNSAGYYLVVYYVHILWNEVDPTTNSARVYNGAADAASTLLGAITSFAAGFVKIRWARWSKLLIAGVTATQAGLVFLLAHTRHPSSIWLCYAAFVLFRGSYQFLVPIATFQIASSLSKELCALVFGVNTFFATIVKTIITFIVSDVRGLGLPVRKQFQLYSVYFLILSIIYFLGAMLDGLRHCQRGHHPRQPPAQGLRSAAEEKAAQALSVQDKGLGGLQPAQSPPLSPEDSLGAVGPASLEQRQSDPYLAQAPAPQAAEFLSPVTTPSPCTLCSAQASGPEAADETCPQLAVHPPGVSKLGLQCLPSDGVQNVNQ
Target,log2 fold change [1],log2 fold change [2],log2 fold change [3],log2 fold change [4],log2 fold change (Nexturastat A),log2 fold change (vemurafenib),log2 fold change [5],log2 fold change [6],log2 fold change (givinostat),log2 fold change (barasertib),log2 fold change [7],log2 fold change (volasertib),log2 fold change [8],log2 fold change (epoxomicin),log2 fold change [9],log2 fold change [10],log2 fold change [11],log2 fold change (rosiglitazone),log2 fold change [12],log2 fold change [13]
RBM26 isoform 3 (UniProt Q5T8P6),0.017,,,,,,,,,,,,,,,,,,,
SEPTIN5 (UniProt Q99719),0.026,0,0.007,0.003,-0.06,-0.015,-0.015,0.104,-0.006,-0.013,0.03,0.047,-0.003,-0.025,0.016,-0.052,-0.019,0.032,-0.09,-0.009
SEC16A isoform 5 (UniProt O15027),-0.079,-0.042,0.036,-0.001,0.044,0.035,-0.031,0.061,0.09,0.043,-0.058,-0.271,0.051,-0.04,-0.146,-0.048,0.1,0.06,0.078,-0.047
RUFY1 (UniProt Q96T51),0.013,-0.011,-0.022,-0.035,0.063,0.043,0.059,0.029,0.031,0.027,-0.145,-0.355 (active),0.07,-0.015,0.009,0.06,0.033,0.036,0.032,-0.058
RIC8A isoform 3 (UniProt Q9NPQ8),0.074,-0.051,0.024,0.023,0.198,0.028,0.085,0.111,0.028,0.073,-0.149,-0.526 (active),0.11,0.061,-0.009,0.036,0.011,0.095,-0.005,-0.186
RPTOR (UniProt Q8N122),0.009,0.019,0.027,0.025,-0.018,0.017,0.09,0.012,-0.007,-0.007,-0.116,-0.237 (active),0.064,0.034,0.001,-0.08,0.03,0.034,-0.037,-0.197
RANBP2 (UniProt P49792),0.089,-0.07,-0.041,0.04,0.221,-0.086,0.03,-0.072,0.046,0.036,0.058,-0.006,-0.008,0,-0.063,0.099,0.026,0.03,-0.033,-0.052
SIRT2 (UniProt Q8IXJ6),0.014,-0.051,-0.016,0.027,0.004,0.012,-0.022,-0.002,0.004,0.015,0.077,0.624 (active),0.043,-0.015,-0.017,-0.038,0.009,0.033,-0.041,-0.025
REEP4 (UniProt Q9H6H4),0.08,0.001,0.047,-0.043,0.107,0.008,0.126,0.019,0.011,0.002,-0.023,-0.043,-0.011,-0.08,0.024,0.051,-0.015,-0.033,0.079,-0.134
RPS3 (UniProt P23396),0.011,0.003,-0.077,-0.042,0.069,-0.086,-0.102,0.041,0.007,-0.088,0.147,0.34,0.011,-0.125,0.033,0.125,-0.071,-0.064,0.085,0.045
SEC23A (UniProt Q15436),0.005,-0.067,-0.027,-0.041,0.008,0.049,0.06,0.003,-0.025,0.027,0.149,-0.156,0.1,-0.016,0.017,-0.123,0.052,-0.011,-0.027,0.042
RBM8A (UniProt Q9Y5S9),-0.025,-0.024,-0.02,0.075,-0.069,0.024,-0.001,0.04,-0.032,0.043,-0.051,-0.041,0.038,0.005,0.021,0.014,-0.037,-0.004,-0.035,0.065
ROR2 (UniProt Q01974),0.022,-0.061,0.001,-0.009,-0.109,0.018,0.007,0.078,0.033,0.003,-0.107,-0.123,0.129,0.035,-0.012,-0.015,-0.01,0.036,-0.069,-0.089
RHOXF2 (UniProt Q9BQY4),-0.03,0.034,-0.037,0.021,0.083,-0.015,0.012,-0.024,0.05,0.033,0.014,0.061,-0.046,0.024,-0.079,0.086,-0.028,-0.013,0.074,-0.073
SLC19A1 (UniProt P41440),0.112,-0.054,-0.019,-0.023,-0.107,0.002,-0.031,-0.018,0.007,-0.011,0.08,0.078,-0.062,0.087,0.019,-0.047,0.003,0.019,-0.109,0.172
RPS3A (UniProt P61247),0.011,0.009,-0.081,-0.036,0.069,-0.104,-0.095,0.071,-0.033,-0.109,0.133,0.339,0.02,-0.124,0.028,0.114,-0.063,-0.064,0.138,0.105
